Data: PubChem BioAssay AID540333 (Southern Research Specialized Biocontainment Screening …, 2011)
Out of some 10,000 compounds screened, about 320 (3.2%) were called active. The entries come from a sample that favours actives as a whole. Unmarked numbers belong to inactive results. Cut-off read from the data, not from the text of the source: active = CPE inhibition mostly above about 9.1% (no sharp cut-off); inactive = mostly below about 7.2%.

assay: Dengue virus cytopathic effect inhibitors, cell-based, CPE readout, HTS (AID 540333); settings: Dengue virus CPE inhibition in host cells, at 20 µM; stronger effect = higher value

| SMILES | CPE inhibition |
| --- | --- |
| Cc1cc(C(=O)N/N=C/c2cc(Cl)cc([N+](=O)[O-])c2O)c2ccccc2n1 | 0.08% |
| COc1cccc(SCc2noc(C(=O)NCCCN3CCOCC3)c2C(=O)NCCCN2CCOCC2)c1 | 0.255% |
| CCOC(=O)C(C)(C)N(Cc1cccc(C)c1)S(=O)(=O)c1ccc(Cl)c([N+](=O)[O-])c1 | 7.24% |
| Cc1noc(C)c1CN(C(=S)NC(C)C)c1ccccc1 | inactive |
| CC1CC(=O)N(c2ccc(NCc3ccc(Cl)cc3)c([N+](=O)[O-])c2)C1=O (configuration not stated) | 0.275% |
| COC(=O)c1ccccc1NC(=S)N(Cc1ccc2c(c1)OCO2)Cc1cc2ccc(C)cc2[nH]c1=O | 33% (active) |
| O=C(c1cccs1)N1N=C(c2ccccc2)CC1c1ccc(O)cc1 (configuration not stated) | 30.5% (active) |
| Nc1cc(Cl)ccc1C(=O)OCC(=O)NC(=O)NCc1ccccc1 | 19.5% (active) |
| Cc1ccc(C(O)(C(=O)NNc2ccc3ccccc3n2)c2ccc(C)cc2)cc1 | inactive |
| COC(=O)c1c(NC(=O)CN2CCC3(O)CCCCC3C2c2cc(OC)ccc2OC)sc(C)c1C (configuration not stated) | 11.8% (active) |
| Cc1cccn2c(=O)c(/C=C(\C#N)C(=O)NCc3ccco3)c(N3CCCC(C)C3)nc12 (configuration not stated) | 11.3% (active) |
| COc1ccc2c(c1)[C@H]1[C@H](CO2)[C@H](c2ccccc2)[C@]2(C)C(=O)Nc3cc(Cl)ccc3C(=O)N12 | 11% |
| Cc1cc(C)cc(NC(=O)C(c2ccccc2)N2CCCC2)c1 (configuration not stated) | 0.92% |
| COc1ccc([C@H]2CC(=O)C=C(c3ccccc3)C2)cc1 | 3.05% |
| CC1CCC(=NNc2ccc(C(F)(F)F)cc2[N+](=O)[O-])CC1 (configuration not stated) | 0.085% |
| O=C(CON=C1c2ccccc2-c2ccccc21)NC12CC3CC(CC(C3)C1)C2 | 6.95% |
| COc1ccc(C)cc1NCC(=O)Nc1ccc(C(C)(C)C)cc1 | 15.4% (active) |
| S=C(Nc1ccccc1Cl)N1CCCCC1 | inactive |
| COc1cc(/C=C/C(=O)N(Cc2ccccc2)c2ccccn2)cc(OC)c1OC | inactive |

| SMILES | CPE inhibition |
| --- | --- |
| Cc1cccc(CSC(Nc2ccc(F)cc2)=C(C#N)C#N)c1 | 0.46% |
| CCOC(=O)c1cccc(S(=O)(=O)N2CCCC2)c1 | 0.06% |
| Cc1cc(C)cc(-n2c(C)cc(/C=C3\C(=N)N4N=C(CC(C)C)SC4=NC3=O)c2C)c1 | 15.1% (active) |
| COc1cccc(NC(=O)CCSc2ccc(C)cc2)c1 | inactive |
| COc1cccc(C(Nc2ccccn2)c2c(NC(=O)c3ccco3)sc(C)c2C)c1 (configuration not stated) | 31% (active) |
| COc1ccc(CCN=C(N)NS(=O)(=O)c2ccc3ccccc3c2)cc1 | inactive |
| Cc1ccc(-n2c(SCC(=O)Nc3ncc(Cl)cc3Cl)nc3ccccc32)cc1 | 14.9% (active) |
| O=C(NCc1ccccc1)c1onc(CSc2ccc(F)c(F)c2)c1C(=O)NCc1ccccc1 | 0.575% |
| CCCCCC[n+]1c(-c2ccccc2)csc1Nc1ccccc1 | 7.19% |
| COc1ccc(C(C(=O)Nc2ccc3c(c2)OCO3)N(C)C(=O)Cc2c[nH]c3ccccc23)cc1 (configuration not stated) | 25.8% (active) |
| Cc1ccc(NC(=O)c2cc(S(=O)(=O)NCCc3ccccc3)ccc2F)cc1Cl | 2.79% |
| CCOc1ccc(S(=O)(=O)N2CCN(C(=S)NCc3ccco3)CC2)cc1 | 0.65% |
| COc1ccc(C(=O)/C(C#N)=N/Nc2ccccc2[N+](=O)[O-])cc1 | 1.92% |
| CSc1n[nH]c2nc3c(c(=O)n12)C1(CCCC1)Cc1ccccc1-3 | inactive |
| CCOC(=O)C1=C(O)/C(=C/c2ccc(OCC(=O)O)c(OCC)c2)SC1=Nc1ccc(OC)cc1 | 0.63% |
| COC(=O)c1c(NC(=O)COC(=O)c2ccc(Cl)cc2[N+](=O)[O-])sc2c1CCCCC2 | 3.41% |
| Nc1nonc1C(=O)NCCNS(=O)(=O)c1ccc(F)cc1 | inactive |
| S=C(NCCc1ccccc1)Nc1ccc(Br)cc1 | 3.17% |
| COc1ccc(/C=N/OCC(=O)NC(c2ccccc2)c2ccccc2)cc1OC | 7.42% |

| SMILES | CPE inhibition |
| --- | --- |
| COc1cc(NC(=O)COC(=O)/C=C/c2ccc(Cl)cc2Cl)cc(OC)c1 | 8.61% |
| Cn1cnnc1SCC(=O)Nc1cc(S(=O)(=O)N2CCCCCC2)ccc1Cl | inactive |
| COc1ccc(CCNC(=O)c2ccccc2N(C)S(=O)(=O)c2ccccc2)cc1 | inactive |
| COC(=O)c1c(NC(=O)CC2Sc3ccc(C(F)(F)F)cc3NC2=O)sc(C)c1C (configuration not stated) | 0.71% |
| O=C1N(c2cccc(Cl)c2)C(c2ccc(Cl)cc2)N2CCCN12 (configuration not stated) | 4.13% |
| COc1cccc(-c2ncc3ccccc3c2COC(=O)c2ccc(C(F)(F)F)cc2)c1 | 0.77% |
| Cc1ccc(NC(=O)CSc2nnc(-c3cccs3)o2)cc1S(=O)(=O)N1CCCCC1 | inactive |
| Cc1ccc(NS(=O)(=O)c2ccc(OCC(=O)NCc3ccncc3)cc2)cc1 | 0.315% |
| O=C(Oc1ccccc1N1C(=O)C2CC=CCC2C1=O)c1ccc(Br)cc1 (configuration not stated) | 0.075% |
| Cc1cc(C(=O)COc2ccc(C#N)cc2)c(C)n1-c1ccc2c(c1)OCO2 | 9.11% |
| Cc1cccc(OCCCC(=O)Nc2ccc(N(C)C)cc2)c1 | 0.66% |
| COc1ccc([C@H]2CC(=O)C=C(c3cc(C(F)(F)F)cc(C(F)(F)F)c3)C2)cc1 | inactive |
| C=CCN1C(=O)S/C(=C/c2ccc(Sc3nc4ccccc4[nH]3)o2)C1=O | 12.1% (active) |
| CC(C)(C)c1ccc(C(=O)N2CCC(=O)N(C(CO)Cc3ccccc3)CC2)cc1 (configuration not stated) | inactive |
| O=[N+]([O-])c1ccc2nc(-c3ccccc3)cc(-c3ccccc3)c2c1 | 1.14% |
| CCOc1ccc(N2C(=O)S/C(=C\c3cccn3C)C2=O)cc1 | inactive |
| COc1ccc(/C=C/C(=O)c2cc(F)ccc2OC(=O)c2ccccc2C)cc1OC | inactive |
| Cc1ccc(-c2[nH]nc3c2C(C)C(C#N)=C(N)O3)cc1 (configuration not stated) | inactive |
| CCNC(=O)/C(C#N)=C/c1c(N2CCN(Cc3ccc4c(c3)OCO4)CC2)nc2c(C)cccn2c1=O | inactive |
